Assay results: ChEMBL document CHEMBL1201862, “PubChem BioAssay data set” (2004)
The whole screen tested about 400,000 compounds, of which about 2,100 (0.53%) were called active. Another 14% or so got no clear call; they are omitted. No rule for the calls is given here. What follows is part of a selection rich in actives, with near analogues and random picks from the rest.

The compounds below were run against Ataxin-2 (Homo sapiens) (UniProt Q99700) (assay: qHTS for Inhibitors of ATXN expression.).
Chain of Ataxin-2 (Homo sapiens) (Q99700 whole entry): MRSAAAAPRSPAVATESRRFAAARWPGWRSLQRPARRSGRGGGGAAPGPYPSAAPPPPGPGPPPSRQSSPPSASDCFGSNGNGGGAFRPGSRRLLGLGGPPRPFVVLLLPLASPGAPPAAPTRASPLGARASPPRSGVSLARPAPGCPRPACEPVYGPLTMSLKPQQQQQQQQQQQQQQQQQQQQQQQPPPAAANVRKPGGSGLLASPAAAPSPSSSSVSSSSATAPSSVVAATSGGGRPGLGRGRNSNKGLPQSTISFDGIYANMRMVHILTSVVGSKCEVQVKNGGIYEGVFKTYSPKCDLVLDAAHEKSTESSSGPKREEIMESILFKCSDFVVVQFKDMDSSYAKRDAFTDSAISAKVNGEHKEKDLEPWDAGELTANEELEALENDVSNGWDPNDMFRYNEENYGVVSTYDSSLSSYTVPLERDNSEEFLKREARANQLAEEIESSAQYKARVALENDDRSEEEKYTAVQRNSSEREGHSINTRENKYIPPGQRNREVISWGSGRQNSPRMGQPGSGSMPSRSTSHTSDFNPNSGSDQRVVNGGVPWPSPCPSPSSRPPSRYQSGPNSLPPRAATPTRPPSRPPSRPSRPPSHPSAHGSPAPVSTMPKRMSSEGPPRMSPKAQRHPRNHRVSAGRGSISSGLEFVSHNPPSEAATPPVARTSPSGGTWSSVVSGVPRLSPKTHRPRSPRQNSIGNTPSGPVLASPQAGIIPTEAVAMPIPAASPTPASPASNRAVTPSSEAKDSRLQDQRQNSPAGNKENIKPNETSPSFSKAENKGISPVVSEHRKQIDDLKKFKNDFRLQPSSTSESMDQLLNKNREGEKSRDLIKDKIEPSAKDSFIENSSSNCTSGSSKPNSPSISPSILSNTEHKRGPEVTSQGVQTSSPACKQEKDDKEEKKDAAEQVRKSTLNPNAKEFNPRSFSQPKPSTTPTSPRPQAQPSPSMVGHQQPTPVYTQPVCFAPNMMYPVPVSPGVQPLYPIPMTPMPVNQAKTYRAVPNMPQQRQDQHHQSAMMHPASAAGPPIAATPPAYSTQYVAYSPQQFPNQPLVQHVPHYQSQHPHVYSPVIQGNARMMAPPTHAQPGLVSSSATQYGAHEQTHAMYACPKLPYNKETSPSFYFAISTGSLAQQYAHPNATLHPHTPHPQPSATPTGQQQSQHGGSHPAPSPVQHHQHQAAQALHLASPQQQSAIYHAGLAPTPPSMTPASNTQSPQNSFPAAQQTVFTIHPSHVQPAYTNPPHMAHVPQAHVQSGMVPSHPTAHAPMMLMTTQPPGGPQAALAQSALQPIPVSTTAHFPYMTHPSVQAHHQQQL
Assay type: functional

Row | SMILES | Potency
1 | COc1ccc(-c2nc(CN3CCN(Cc4cccc(Cl)c4)CC3)c(C)o2)cc1 | inactive
2 | Cc1noc2ncnc(N3CCCC(C(=O)Nc4cccc(C(F)(F)F)c4)C3)c12 (centres undefined) | 31.6 µM (active)
3 | O=S(=O)([N-]c1nc2ccccc2nc1-[n+]1ccn(Cc2ccccc2)c1)c1ccc(Cl)cc1 | inactive
4 | COc1cccc(C(=O)Oc2ccc3ccc(=O)oc3c2)c1 | inactive
5 | CN(Cc1ccccc1)S(=O)(=O)c1csc(C(N)=O)c1 | inactive
6 | Clc1ccc(OCCCNCc2ccccc2)c(Br)c1 | 39.8 µM (active)
7 | COc1ccccc1NC(=O)C(C)Sc1nccn1C (centres undefined) | inactive
8 | CN1CCN(c2ccc(-c3ccc4ccccc4n3)cc2)CC1 | inactive
9 | CCN1C(c2ccccc2)=C(c2ccccc2)S/C1=C\C=C1/SC(=S)N(C)C1=O | 22.4 µM (active)
10 | COc1cc(C(=O)NCCNc2nc3ccc(C)cc3cc2C#N)cc(OC)c1OC | inactive
11 | CC(=O)NC(=Nc1ccc(C)cc1Cl)Nc1nc(C)cc(C)n1 | inactive
12 | CCOC(=O)N1CCN(C(=O)c2cccn3c(=O)c4cc(Br)ccc4nc23)CC1 | inactive
13 | Cc1ccc(NC(=O)C2CCCN2c2nn3c(=O)cc(C)nc3s2)cc1 (centres undefined) | inactive
14 | O=C(Nc1ccc(Nc2ccncc2)cc1)c1ccc(Nc2ccnc3ccc([N+](=O)[O-])cc23)cc1[N+](=O)[O-] | 39.8 µM (active)
15 | CC1(C)CC(NC(=O)c2ccc(Cl)c(S(=O)(=O)N(Cc3ccccc3)c3ccccc3)c2)CC(C)(C)N1 | 22.4 µM (active)
16 | C(=N\Nc1ncnc2ccccc12)/c1ccccc1 | inactive
17 | COc1ccc(-c2cc(-c3cccs3)c(C#N)c(SCC(=O)NCc3ccccc3OC)n2)cc1 | 35.5 µM (active)
18 | COc1ccc(C(=O)/C=C/c2ccc(O)cc2)c(O)c1C/C=C(\C)CCC=C(C)C | 39.8 µM (active)
19 | Cc1cccn2c(=O)c3cc(C(=O)NC(C)C)c(=N)n(Cc4ccncc4)c3nc12 | inactive
20 | COC(c1ccccc1)(c1ccccc1)C(Oc1nc(C)cc(C)n1)C(=O)O (centres undefined) | inactive
21 | CSc1ccccc1NC(=O)c1cc(-c2cccnc2)nc2ccc(Br)cc12 | 42.3 µM (active)
22 | COc1ccc(CCNC(=O)CSc2cn(CCNC(=O)c3cccc(C(F)(F)F)c3)c3ccccc23)cc1OC | 22.4 µM (active)
23 | O=C(NC1CC1)c1cccc2c1C(=O)c1ccc(N3CCC(Cc4ccccc4)CC3)cc1S2(=O)=O | inactive
24 | CCOC(=O)c1ccc(NC(=O)COc2ccccc2CNCCc2ccccc2)cc1 | 29.9 µM (active)
25 | COc1ccccc1NCC(=O)N/N=C/c1sccc1C | inactive

Row | SMILES | Potency
26 | O=C(NCCC1=CCCCC1)C1CCC(CNc2nc(S)nc3ccccc23)CC1 (centres undefined) | 23.8 µM (active)
27 | COCCNc1nc(NCc2ccc(C(C)C)cc2)c2sccc2n1 | 35.5 µM (active)
28 | O=C(Nc1ccccc1)NN(C(=O)CCl)c1ccccc1 | 22.4 µM (active)
29 | COc1cc(/C=C/C(=O)c2ccc3c(c2)OCO3)cc(Cl)c1O | inactive
30 | COc1c(C)cc(S(=O)(=O)NCc2ccco2)c(C)c1C | inactive
31 | COCCN(C(=O)Cc1cccs1)C(C(=O)NCc1ccc(OC)cc1)c1ccc(C(C)C)cc1 (centres undefined) | 39.8 µM (active)
32 | CCCc1ccc(C2C3=C(CC(C)(C)CC3=O)N=C3C2=C(O)c2ccccc23)cc1 (centres undefined) | 20 µM (active)
33 | C=CCN1C(=O)/C(=C/N(C)C)S/C1=N\S(=O)(=O)c1cccs1 | inactive
34 | Cc1ccc(Nc2nc(-c3ccc(O)cc3O)cs2)nc1 | 44.7 µM (active)
35 | COCCCC1CCN(C(=O)C2CCC(=O)N(CCCc3ccccc3)C2)CC1 (centres undefined) | inactive
36 | CC(C)N1CC(C(=O)Nc2cccc([N+](=O)[O-])c2)CC1=O (centres undefined) | inactive
37 | CC(=O)c1cc2ccc(O)cc2oc1=O | inactive
38 | C#CCOc1ccc(C2C3=C(CCCC3=O)N(CC(=O)O)C3=C2C(=O)CCC3)cc1Br | inactive
39 | O=S(=O)(NCc1csc(-c2cccs2)n1)c1ccc(Cl)cc1 | inactive
40 | CC(C)CN(CC(C)C)S(=O)(=O)c1ccc(C(=O)Nc2sc3c(c2C(N)=O)CCN(C(C)C)C3)cc1 | inactive
41 | CCCN1C2CCCC1CC(N=C(S)Nc1cccc(C)c1)C2 (centres undefined) | inactive
42 | CC1CCc2c(sc3nc(-c4cc5ccccc5oc4=O)nc(Cl)c23)C1 (centres undefined) | inactive
43 | CCCN(CCC)CCCN=C(S)Nc1ccc2nc3n(c(=O)c2c1)CCCCC3 | inactive
44 | CCCNC(=O)c1c(N)n(-c2cccc(OC)c2)c2nc3ccccc3nc12 | inactive
45 | COc1cc(OC)c(N2CC(C(=O)Nc3cccc(C(=O)NC4CC4)c3)CC2=O)cc1Cl (centres undefined) | inactive
46 | O=C(CCCCCn1c(=S)[nH]c2ccc(N3CCOCC3)cc2c1=O)NCc1ccccc1Cl | inactive
47 | COc1cc(OC)c(-c2cc(C(=O)NCc3ccc(F)cc3)c3c(-c4ccccc4)[nH]nc3n2)cc1OC | 44.7 µM (active)
48 | CSCCC(NC(=O)COc1ccccc1)C(=O)N1CCCCCC1 (centres undefined) | inactive
49 | C=CCNC(=O)c1cc2c(=O)n3cccc(C)c3nc2s1 | inactive
